Screening results from PubChem BioAssay.
FBW7 act: activators of human E3 ligase FBW7. AID 1259310. normalized activity (activation), % at 26.1 µM. 650,000 tested, 0.13% active. AlphaScreen FBW7–phospho-cyclin E peptide binding, activator screen; in the data active = normalized activity above about 1.9%;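 also: purified mutant Fbw7 with reduced substrate affinity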
MITF inh: blocks human microphthalmia-associated transcription factor; O75030; AlphaScreen MITF homodimerization, bead proximity signal; inhibition, % at 2.6 µM; 650,000 tested, 0.91% active; in the data active = inhibition above about 50%
TEAD-YAP block: TEAD-YAP interaction inhibition; inhibition, % at 9.12 µM; HEK-TIYL cells, TEAD-Gal4/YAP UAS-luciferase luminescence; 640,000 tested, 1.4% active; in the data active = inhibition above about 32%
GPR151 activ: activators of human GPR151 | AID 1508602 | PathHunter beta-arrestin GPR151 cells, luminescence | activation, % at 11.2 µM | Q8TDV0 | 650,000 tested, 1% active; in the data active = activation above about 4.9%
Target sequence (Q8TDV0 whole entry, looked up): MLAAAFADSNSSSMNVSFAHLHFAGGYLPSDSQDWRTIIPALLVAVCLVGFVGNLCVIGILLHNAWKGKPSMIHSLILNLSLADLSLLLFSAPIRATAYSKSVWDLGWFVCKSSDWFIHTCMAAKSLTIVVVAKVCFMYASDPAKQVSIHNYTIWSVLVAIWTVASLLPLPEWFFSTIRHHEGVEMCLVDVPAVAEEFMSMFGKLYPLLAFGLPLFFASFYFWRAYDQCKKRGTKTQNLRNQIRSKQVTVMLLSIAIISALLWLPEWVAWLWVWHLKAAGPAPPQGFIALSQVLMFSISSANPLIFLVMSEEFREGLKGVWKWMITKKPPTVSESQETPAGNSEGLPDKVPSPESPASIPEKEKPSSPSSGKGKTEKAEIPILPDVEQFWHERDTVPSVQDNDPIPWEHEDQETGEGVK
Hits are given with their value. A selection: hits, their analogues and other compounds. The true share with any hit is near 3.5%.

Screening Cc1cc(C)c2nc(SCC(=O)N3CC(=O)Nc4ccccc43)c(C#N)cc2c1 returned FBW7 act inactive, MITF inh inactive, TEAD-YAP block 54 and GPR151 activ inactive.
For COc1cccc(-c2nc(-c3ccc([N+](=O)[O-])cc3)no2)c1 the results were FBW7 act inactive, MITF inh inactive, TEAD-YAP block inactive and GPR151 activ inactive.
Screening CC(C)c1ccc(NC(=O)CCN2C(=O)c3ccncc3C2=O)cc1 returned FBW7 act inactive, MITF inh inactive, TEAD-YAP block inactive and GPR151 activ inactive.
O=C1NC(=S)N/C1=C\C=C\c1ccc([N+](=O)[O-])o1 was read as FBW7 act inactive, MITF inh 78, TEAD-YAP block 89 and GPR151 activ inactive.
For COc1ccc(N(CC(=O)c2ccc(C3CCCCC3)cc2)C2=NCCCCC2)c(OC)c1 the results were FBW7 act inactive, MITF inh inactive, TEAD-YAP block 55 and GPR151 activ inactive.
`COc1ccc(S(=O)(=O)N2CC(C(=O)O)Oc3ccccc32)cc1` (stereo not given) gave FBW7 act inactive, MITF inh inactive, TEAD-YAP block inactive and GPR151 activ inactive.
Screening Cc1noc(C)c1-c1cc(NCc2cccnc2)nc(N)n1 returned FBW7 act inactive, MITF inh inactive, TEAD-YAP block inactive and GPR151 activ inactive.
CC(=O)Nc1nc(-c2ccc3c(c2)CCN3S(C)(=O)=O)c(C)s1 was read as FBW7 act inactive, MITF inh inactive, TEAD-YAP block 51.9 and GPR151 activ inactive.
For c1cc(Nc2nc3ncnc(Nc4ccc(N5CCOCC5)cc4)c3[nH]2)ccn1 the results were FBW7 act inactive, MITF inh inactive, TEAD-YAP block 43 and GPR151 activ inactive.
CC(C)n1cnc2c(NCc3nc4ccccc4[nH]3)nc(-c3csc4ccccc34)nc21 was read as FBW7 act inactive, MITF inh inactive, TEAD-YAP block inactive and GPR151 activ inactive.
For CCCCOc1cccc(NC(=O)CSc2nc(C)cc(C)c2C#N)c1 the results were FBW7 act inactive, MITF inh inactive, TEAD-YAP block inactive and GPR151 activ inactive.
Screening O=C(CN(c1cc(C(F)(F)F)ccc1Cl)S(=O)(=O)c1ccccc1)Nc1ccc2c(c1)OCO2 returned FBW7 act inactive, MITF inh inactive, TEAD-YAP block inactive and GPR151 activ inactive.
For CC[C@]1(O)C[C@H]2CN(CCc3c([nH]c4ccccc34)[C@H](C)[C@H]2c2cc3c(cc2OC)N(C)[C@H]2[C@@](O)(C(=O)OC)[C@H](C)[C@]4(CC)C=CCN5CC[C@]32[C@@H]54)C1 the results were FBW7 act inactive, MITF inh inactive, TEAD-YAP block 65 and GPR151 activ inactive.
Screening CCN1CCc2c(sc(NC(C)=O)c2-c2nc3ccccc3s2)C1 returned FBW7 act inactive, MITF inh inactive, TEAD-YAP block 69 and GPR151 activ inactive.
CSCC(=O)NCC1Cc2cc(F)cc(-c3ccc(C(C)=O)s3)c2O1 (stereo not given) was read as FBW7 act inactive, MITF inh inactive, TEAD-YAP block inactive and GPR151 activ inactive.
Screening CCOc1ccc(NC(=O)c2ccc(C(C)(C)C)cc2)cc1 returned FBW7 act inactive, MITF inh inactive, TEAD-YAP block inactive and GPR151 activ inactive.
Screening CN1CCN(C(=O)CSc2nnc(N)s2)CC1 returned FBW7 act inactive, MITF inh inactive, TEAD-YAP block inactive and GPR151 activ inactive.
For Cn1nnc2c(N3CCN(S(=O)(=O)c4ccccc4Cl)CC3)ncnc21 the results were FBW7 act inactive, MITF inh inactive, TEAD-YAP block 38 and GPR151 activ inactive.
`COc1ccc(NC(=O)C2(N(Cc3ccccc3)C(=O)Cc3nc(N)n[nH]3)CCCCC2)cc1` gave FBW7 act inactive, MITF inh inactive, TEAD-YAP block inactive and GPR151 activ inactive.
For CC(=O)N1CCc2c(sc(NC(=O)Cc3cccc4ccccc34)c2C#N)C1 the results were FBW7 act inactive, MITF inh inactive, TEAD-YAP block 54 and GPR151 activ inactive.
Screening CCN(CC)C(=O)C1CCCN(c2nc3ncnc(Nc4ccc(N5CCOCC5)cc4)c3[nH]2)C1 (stereo not given) returned FBW7 act inactive, MITF inh inactive, TEAD-YAP block 44 and GPR151 activ inactive.
For N#CC1=C(N)Oc2cc(N)ccc2C1c1cccc(Cl)c1 (stereo not given) the results were FBW7 act inactive, MITF inh inactive, TEAD-YAP block inactive and GPR151 activ inactive.
For O=C(Nc1ccc(-c2noc(-c3cccc(Cl)c3)n2)cc1)c1ccco1 the results were FBW7 act inactive, MITF inh inactive, TEAD-YAP block 54 and GPR151 activ inactive.
For CC(C)Cc1nnc(NC(=O)CC(C)(C)C)s1 the results were FBW7 act 2.1, MITF inh inactive, TEAD-YAP block inactive and GPR151 activ inactive.
Clc1ccc(Nc2nc(N3CCOCC3)nc(N3CCOCC3)n2)cc1 was read as FBW7 act inactive, MITF inh inactive, TEAD-YAP block inactive and GPR151 activ inactive.
Screening COc1cc(Nc2cccc(C(=O)NCCN(C(C)C)C(C)C)n2)cc(OC)c1OC returned FBW7 act inactive, MITF inh inactive, TEAD-YAP block inactive and GPR151 activ inactive.
COc1cccc(Nc2nc(N3CCN(CCO)CC3)nc3c2cnn3C)c1 was read as FBW7 act inactive, MITF inh inactive, TEAD-YAP block 41.0 and GPR151 activ inactive.
For COc1cc(CNC(=O)c2ccc3ccccc3n2)cc(OC)c1OC the results were FBW7 act inactive, MITF inh inactive, TEAD-YAP block 45 and GPR151 activ inactive.
`COc1ccc(CCC(=O)N2CCC3(CC2)OCc2ccccc2O3)cc1OC` gave FBW7 act inactive, MITF inh inactive, TEAD-YAP block 40 and GPR151 activ inactive.
For NC(=O)c1ccc2c(c1)CC(c1nc3ccc(-c4ccnc(N)n4)cc3[nH]1)CO2 (stereo not given) the results were FBW7 act inactive, MITF inh inactive, TEAD-YAP block inactive and GPR151 activ inactive.
`CNC(=O)CSc1nc(-c2ccccc2)cc(C(F)(F)F)c1C#N` gave FBW7 act inactive, MITF inh inactive, TEAD-YAP block inactive and GPR151 activ inactive.
For Cc1cc(NCCN(C(C)C)C(C)C)nc(Oc2ccccc2)n1 the results were FBW7 act inactive, MITF inh inactive, TEAD-YAP block 64 and GPR151 activ inactive.
Cc1nc(N2CCN(c3ccccn3)CC2)c2c(C)c(C(=O)Nc3ccc(C)c(Cl)c3)sc2n1 was read as FBW7 act inactive, MITF inh inactive, TEAD-YAP block inactive and GPR151 activ inactive.
`COc1ccc(CNC(=O)CN2CCC(O)(c3nccn3C)CC2)cc1` gave FBW7 act inactive, MITF inh inactive, TEAD-YAP block inactive and GPR151 activ inactive.
Cc1ccc(-n2[nH]c(=O)c(-c3ccccn3)c2C)cc1 was read as FBW7 act inactive, MITF inh inactive, TEAD-YAP block 52 and GPR151 activ inactive.
For CCOC(=O)C1=C(C)N=C2SCC(=O)N2C1c1ccc(OC)c2ccccc12 (stereo not given) the results were FBW7 act inactive, MITF inh inactive, TEAD-YAP block inactive and GPR151 activ inactive.
COc1cc(OC)cc(-c2cc3nc(C)c(CCC(=O)NCc4ccccc4)c(C)n3n2)c1 was read as FBW7 act inactive, MITF inh inactive, TEAD-YAP block 39.4 and GPR151 activ inactive.
